Laboratory results as given in publication PMC7819943, “Rice protein-binding microarrays: a tool to detect cis-acting elements near promoter regions in rice”.
Over roughly 68,000 sequences, “fluorescence intensity (a.u.)” has its median near 9,100; the highest 2% begin near 16,000. The list comes from a sample in which the highest values are over-represented; it also holds similar and randomly drawn sequences.

target: OsWRKY34 (Oryza sativa, UniProt Q0JBA9 1-250); test: protein-binding microarray (RPBM); PBS, 2% BSA, 51.3 ng/ul salmon testes DNA, 50 uM zinc acetate, 200 nM TF, 25 C, 1 h; high values mean tight binding; conditions: protein: recombinant; tags: N-terminal polyhistidine and DsRed monomer fusion (pET32a); label: CyDye5-dUTP incorporated in the synthesized complementary strand; 3' TTTTT single-stranded linker to array surface; dsDNA, one strand shown
Sequence (Q0JBA9 entry or part of it): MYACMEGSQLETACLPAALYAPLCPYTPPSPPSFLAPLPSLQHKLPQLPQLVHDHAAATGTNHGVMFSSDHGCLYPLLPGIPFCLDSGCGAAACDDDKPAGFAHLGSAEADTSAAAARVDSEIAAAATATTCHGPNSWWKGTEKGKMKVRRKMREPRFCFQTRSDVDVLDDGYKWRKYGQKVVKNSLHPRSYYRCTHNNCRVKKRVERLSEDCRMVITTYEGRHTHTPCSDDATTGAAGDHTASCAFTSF
Outline: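 In PBS with 2% BSA, salmon testes DNA and 50 µM zinc acetate, 200 nM protein was incubated on a custom Agilent array at 25 °C for 1 h and then washed off. The array had been made double-stranded by primer extension with Cy5-dUTP and blocked with 2% BSA. The proteins were transcription factors fused N-terminally to polyhistidine and DsRed, expressed in E. coli BL21-CodonPlus and purified on Ni–NTA. The binding signal is per-feature fluorescence intensity (arbitrary units) from an Axon 4000B scanner.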

| Sequence | binding signal |
| --- | --- |
| GACTGGGCCGTTGACCAGACGTGTACCCCACCGGCCAGTCCGGAGTCACCTAGTGCAG | 9290 fluorescence intensity (a.u.) |
| GGAGGAGGGGCGGCGGAGCGGGTGGTGGGGAGGCGACATGCGGAGTCACCTAGTGCAG | 17900 fluorescence intensity (a.u.) |
| CTCGTTTACCTTACTCTCGCTTAGTTCGTTGAGGCATTTCCGGAGTCACCTAGTGCAG | 14900 fluorescence intensity (a.u.) |
| AACCATCATGACCGGCTACCACTAAGCTGCGCCTGTCTACCGGAGTCACCTAGTGCAG | 8700 fluorescence intensity (a.u.) |
| ATGACGTCCAAAGCTTCACCTTTTTTTTTATATATAAACCCGGAGTCACCTAGTGCAG | 8260 fluorescence intensity (a.u.) |
| AAACAGACCCTTAATATGCTATATTTGTCTCCAATAAAACCGGAGTCACCTAGTGCAG | 8480 fluorescence intensity (a.u.) |
| CCGAAGCGTCATCGCCGGTGGCCGTATCTTCTGCGTTGACCGGAGTCACCTAGTGCAG | 15300 fluorescence intensity (a.u.) |
| ATTTGGGGTTTGGATACTTGAACTTTATTTTGACTTCTGACGGAGTCACCTAGTGCAG | 14000 fluorescence intensity (a.u.) |
| TCATTGCACCTCTCATTTAACAAGGGATATAATAGTTCTTCGGAGTCACCTAGTGCAG | 8360 fluorescence intensity (a.u.) |
| CCAGTGGTGGAGTGGAGTGGTGGTGGGGAGACGTGAGGAGCGGAGTCACCTAGTGCAG | 8630 fluorescence intensity (a.u.) |
| CCTTTTGGACGTACGTCGATAGTTGGGTAAATATGAAAAACGGAGTCACCTAGTGCAG | 11400 fluorescence intensity (a.u.) |
| CGCTACCGGGTTGACTTTTTCCTATCCGTTTCTGGTCCGGCGGAGTCACCTAGTGCAG | 22800 fluorescence intensity (a.u.) |
| TGGTTGTGTTCTTGTTGGCTTATACCTTTTTTATGTTTTGCGGAGTCACCTAGTGCAG | 9260 fluorescence intensity (a.u.) |
| GAAATGTTGGTGACGGTGGAGGATTTTGTTGTTTTAGTGTCGGAGTCACCTAGTGCAG | 9790 fluorescence intensity (a.u.) |
| ATTCTTCATTCTTTTTGTGTGTGTTTCAGTGTGTTTGTTTCGGAGTCACCTAGTGCAG | 15800 fluorescence intensity (a.u.) |
| GAGGTTGTTTTGTCGTCTAGCAAGTGTGTGTCGGGTGGCGCGGAGTCACCTAGTGCAG | 9220 fluorescence intensity (a.u.) |
| GCTTGCAGGGCTTGGTTGTTTCTTCTTCCGTTTTTTTTTACGGAGTCACCTAGTGCAG | 13600 fluorescence intensity (a.u.) |
| TGAGAAAGAGAGAGAGAGGGAGATGGCTGGGGAGACGGGGCGGAGTCACCTAGTGCAG | 9660 fluorescence intensity (a.u.) |
| TCTCTTCCGGTCGGAAGCTTGCTTTCCTTTTCTTCTTCTTCGGAGTCACCTAGTGCAG | 8360 fluorescence intensity (a.u.) |
| AACTTCGCAAGAGGCATGCTCTCCAGCCTCAATTTTCATGCGGAGTCACCTAGTGCAG | 8410 fluorescence intensity (a.u.) |
| ACAGCGACCTTTTGCTGCAAAGCTTTGTTGGGTTTGGGCTCGGAGTCACCTAGTGCAG | 8470 fluorescence intensity (a.u.) |

| Sequence | binding signal |
| --- | --- |
| CTGCTCTAACTGAAGTGCCAGGTGACTTGCTTGGTTGGTTCGGAGTCACCTAGTGCAG | 18300 fluorescence intensity (a.u.) |
| TACTTACTCCCTCCGTATTTTAATGTATGACGCCGTTGACCGGAGTCACCTAGTGCAG | 14200 fluorescence intensity (a.u.) |
| CCTTAATGCTCGAGATATACTAATACTACTCCCTTTGTTTCGGAGTCACCTAGTGCAG | 10400 fluorescence intensity (a.u.) |
| CTAAATTGTATTTCTATATGGACTTTGCTTTTTCTTTTTCCGGAGTCACCTAGTGCAG | 10900 fluorescence intensity (a.u.) |
| ATATTTTCCGCCTACCCTGTACGCACGTTTATATACACAACGGAGTCACCTAGTGCAG | 9400 fluorescence intensity (a.u.) |
| GTAGGGGCGGGAGGGGAGGCGTGGTGGCGCCGGGCCGGCGCGGAGTCACCTAGTGCAG | 14900 fluorescence intensity (a.u.) |
| GATTTCTTTGTTGATTTTATTGGTTTTCTCCTAATCTTGCCGGAGTCACCTAGTGCAG | 8820 fluorescence intensity (a.u.) |
| TTGACTGGGTTTTTCTTTTTTTTTTCTGTTTTGTTGTTTGCGGAGTCACCTAGTGCAG | 10100 fluorescence intensity (a.u.) |
| CCTCGAGCTGTGCACGGCTGGTTCGTCTCGCGCCGCTTATCGGAGTCACCTAGTGCAG | 10900 fluorescence intensity (a.u.) |
| CTACTGCTTTCTTTCTTTCTCTATTGCAGTCTACCTCCTACGGAGTCACCTAGTGCAG | 11400 fluorescence intensity (a.u.) |
| ACGCTGTTGATTTTTTTAAACATGTTTGACCGTTCGTCTTCGGAGTCACCTAGTGCAG | 13200 fluorescence intensity (a.u.) |
| CTATACTCACCCACTTGCCAATTTGCCATTGCCAACACCTCGGAGTCACCTAGTGCAG | 9100 fluorescence intensity (a.u.) |
| GATCCTCTGTTTTATCTACGCGTTCCTATCAAATTCCTTTCGGAGTCACCTAGTGCAG | 16800 fluorescence intensity (a.u.) |
| TATTTTAATGTATGACGCCGTTGACTTTTTAATCAATGTTCGGAGTCACCTAGTGCAG | 29100 fluorescence intensity (a.u.) |
| CTGCTCGGAGCACACACAACCACCACTCACCACCAACATGCGGAGTCACCTAGTGCAG | 9280 fluorescence intensity (a.u.) |
| CCATCACTAGAGCCTTTTGCCTTTGCTTGCACAATTACATCGGAGTCACCTAGTGCAG | 8850 fluorescence intensity (a.u.) |
| AGGGAGGAGTACATCTAGTAGTATAGGGGAGAGGGTGGGCCGGAGTCACCTAGTGCAG | 11500 fluorescence intensity (a.u.) |
| CGTTGACTTTTTTAAATATGTTTGACCGTTTATGTTATTTCGGAGTCACCTAGTGCAG | 44100 fluorescence intensity (a.u.) |
| GAATTTTTTTTTATCATCTTTGACGGGCACACAAATTTTACGGAGTCACCTAGTGCAG | 8140 fluorescence intensity (a.u.) |
| GGTGGGCTATAAATATAGTTGGGGAGGGGAGGGAAGACCCCGGAGTCACCTAGTGCAG | 16700 fluorescence intensity (a.u.) |
| AGCTTAACACGCGCCACTTGCCCCTATTTAGCCGCGCCATCGGAGTCACCTAGTGCAG | 9920 fluorescence intensity (a.u.) |
